Measured values as given in PubChem BioAssay (EPA / NIEHS).
Results filed as inconclusive are left out. Calls of active or inactive are those of the source. Rule for the calls, unless noted: active = hit-call score of the fitted dose curve at least 0.9, where 1 is the maximum; inconclusive = response in the unintended direction; inactive = score below 0.9.

What was measured:
[1] = TOX21_p53_BLA_p2_viability: Viability Assessment in the Tox21 HCT-116 p53 Agonism Beta-lactamase Assay, Phase 2 (AID 2283591);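 note: compound exposure lasted 16 h at 37 °C; actives lower the ATP signal meaning cytotoxicity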
Method in brief: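 HCT-116 p53-bla cells (4000/well) rested 5 h at 37C, then received compounds in DMSO (217-fold dilution) for 16 h at 37C, 5% CO2. After the CCF4 read, CellTiter-Glo was added; ATP luminescence was read after 30 min at room temperature.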

[2] = TOX21_p53_BLA_p3_viability: Viability Assessment in the Tox21 HCT-116 p53 Agonism Beta-lactamase Assay, Phase 3 (AID 2283593);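 note: cells exposed to compound for 16 h before reading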
Method in brief: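 HCT-116 cells (4000/well) rested 5 h at 37C, then got DMSO compounds by pin tool (217-fold dilution) for 16 h at 37C, 5% CO2. After the bla read, CellTiter-Glo was added and luminescence read at 30 min, room temperature.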

[3] = TOX21_p53_BLA_p4_viability: Viability Assessment in the Tox21 HCT-116 p53 Agonism Beta-lactamase Assay, Phase 4 (AID 2283597);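 note: hits lower the luminescence signal meaning cytotoxicity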
Method in brief: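 We seeded HCT116 p53 reporter cells at 4000/well and waited 5 h. We then added compounds in DMSO at a 217-fold dilution and incubated for 16 h. Viability was read as CellTiter-Glo luminescence after 30 min at RT.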

[4] = biological target: Cellular tumor antigen p53 (Homo sapiens) (UniProt P04637); experiment: TOX21_p53_BLA_p5_ratio: Tox21 HCT-116 p53 Agonism Beta-lactamase Assay, Ratio, Phase 5 (AID 2283599)
Method in brief: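 HCT-116 cells carrying a p53-inducible beta-lactamase reporter were seeded at 4000 cells/well and dosed after 5 h with compound in DMSO (217-fold dilution). After 16 h at 37C, CCF4-AM substrate was added for 2 h, and the 460/530 nm emission ratio was scored as gain-of-signal versus DMSO.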

[5] = TOX21_p53_BLA_p5_viability: Viability Assessment in the Tox21 HCT-116 p53 Agonism Beta-lactamase Assay, Phase 5 (AID 2283600)
Method in brief: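 Compounds, pinned from DMSO at 217-fold dilution, were left on the cells for 16 h. The viability endpoint was ATP content measured by CellTiter-Glo luminescence, where falling signal reflects cytotoxicity.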

[6] = biological target: Cellular tumor antigen p53 (Homo sapiens) (UniProt P04637); experiment: TOX21_p53_BLA_p4_ratio: Tox21 HCT-116 p53 Agonism Beta-lactamase Assay, Ratio, Phase 4 (AID 2283601)
Method in brief: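 HCT116 cells carrying an inducible beta-lactamase reporter were plated at 4000 cells/well, rested 5 h, then exposed to compounds in DMSO (217-fold dilution) for 16 h at 37C. CCF4-AM substrate was loaded 2 h at room temperature; 460/530 nm emission ratio scored gain-of-signal versus DMSO.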

[7] = biological target: Cellular tumor antigen p53 (Homo sapiens) (UniProt P04637); experiment: TOX21_p53_BLA_p3_ratio: Tox21 HCT-116 p53 Agonism Beta-lactamase Assay, Ratio, Phase 3 (AID 2283596)
Method in brief: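 HCT116 p53-bla cells (4000/well) given compound in DMSO (217-fold dilution) after 5 h, incubated 16 h at 37C. CCF4-AM substrate 2 h at room temperature; 460/530 nm emission ratio, gain fitted against DMSO.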

[8] = biological target: Cellular tumor antigen p53 (Homo sapiens) (UniProt P04637); experiment: TOX21_p53_BLA_p2_ratio: Tox21 HCT-116 p53 Agonism Beta-lactamase Assay, Ratio, Phase 2 (AID 2283592)
Method in brief: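 In this cell-based reporter format, HCT116 cells were dosed with chemicals delivered from DMSO by 217-fold dilution and incubated 16 h at 37C. Emission at 460 and 530 nm after 2 h CCF4-AM loading provided the ratio, fitted upward versus DMSO.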

[9] = UKN5_HCS_SBAD2_neurite_outgrowth: University of Konstanz (UKN) Leist Lab Neurite Outgrowth Assay in human iPSC-derived immature Dorsal Root Ganglia Neurons (UKN5) (AID 2284070; active = hit-call score of the fitted dose curve at least 0.9, where 1 is the maximum; inactive = score below 0.9); conditions: actives raise or lower the signal
Method in brief: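 Read-out: calcein-AM-stained neurite area by high-content imaging, Hoechst H-33342 for viability, after 24 h exposure of iPSC-derived immature dorsal root ganglia neurons. Activity fitted in both directions relative to DMSO baseline.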

[10] = UKN2_HCS_IMR90_neural_migration: University of Konstanz (UKN) Leist Lab Neural Crest Cell Migration Assay in human induced IMR90 Pluripotent Stem Cells (UKN2) (AID 2284204; active = hit-call score of the fitted dose curve at least 0.9, where 1 is the maximum; inactive = score below 0.9); conditions: actives raise or lower the signal
Method in brief: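 iPSC-derived IMR90 neural crest cells on PLO/laminin/fibronectin were seeded around silicone stoppers; after stopper removal, migration in N2-S medium with EGF and FGF ran 24 h before 24 h chemical exposure. Calcein-AM/Hoechst high-content imaging; bidirectional fit versus DMSO.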

[11] = UKN4_HCS_LUHMES_cell_viability: Viability Assessment in the University of Konstanz (UKN) Leist Lab Neurite Outgrowth Assay in human LUHMES cells (UKN4) (AID 2284232; active = hit-call score of the fitted dose curve at least 0.9, where 1 is the maximum; inactive = score below 0.9)
Method in brief: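 Fluorescence intensity from high-content imaging of Hoechst H-33342/calcein-AM-stained cells served as the viability read-out. Human LUHMES precursors were differentiated 2 days, replated and treated 24 h; curves were fitted bidirectionally against DMSO.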

[12] = UKN2_HCS_IMR90_cell_viability: Viability Assessment in the University of Konstanz (UKN) Leist Lab Neural Crest Cell Migration Assay in human induced IMR90 Pluripotent Stem Cells (UKN2) (AID 2284233; active = hit-call score of the fitted dose curve at least 0.9, where 1 is the maximum; inactive = score below 0.9;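 note: viability of neural crest cells differentiated from IMR90 iPSC measured by calcein-AM fluorescence imaging; cells exposed to compound for 24 h after a 24 h migration phase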)
Method in brief: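 iPSC-derived (IMR90) neural crest cells seeded around silicone stoppers on PLO/laminin/fibronectin; after 24 h migration in N2-S with EGF/FGF, chemical added for 24 h. Calcein-AM/Hoechst stained 30 min, high-content imaged; bidirectional fit versus DMSO.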

Measured: outcome

Sequence of Cellular tumor antigen p53 (Homo sapiens) (P04637 whole entry, looked up): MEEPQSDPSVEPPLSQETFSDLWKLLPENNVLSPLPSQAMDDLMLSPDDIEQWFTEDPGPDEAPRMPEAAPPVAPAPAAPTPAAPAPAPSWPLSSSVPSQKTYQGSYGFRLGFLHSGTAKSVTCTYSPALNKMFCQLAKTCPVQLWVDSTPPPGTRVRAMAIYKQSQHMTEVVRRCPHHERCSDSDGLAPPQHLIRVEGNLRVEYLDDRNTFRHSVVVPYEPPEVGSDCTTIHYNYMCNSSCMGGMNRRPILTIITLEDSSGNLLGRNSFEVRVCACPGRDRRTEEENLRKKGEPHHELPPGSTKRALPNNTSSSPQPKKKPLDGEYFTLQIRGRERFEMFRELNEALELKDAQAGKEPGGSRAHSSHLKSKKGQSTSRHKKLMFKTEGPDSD

CCOP(=S)(OCC)Oc1cc(-c2ccccc2)on1
inactive: [1] | [2] | [3] | [4]

COC(=O)c1ccc(CBr)cc1
inactive: [1] | [2] | [3] | [5] | [6]

CC1NCCOC1c1ccccc1 (centres undefined)
inactive: [1] | [2] | [7] | [5] | [6]

O=C(Cl)/C=C/C(=O)Cl
inactive: [1] | [2] | [3] | [4] | [5] | [6]

c1ccccc1
inactive: [1] | [2] | [7] | [6]

O=C(NCc1cccnc1)Nc1ccc([N+](=O)[O-])cc1
inactive: [1] | [2] | [3] | [5] | [6]

CC(=O)CCC(C)=O
inactive: [1] | [2] | [3] | [4]

C[N+]1(CCF)[C@@H]2CC[C@H]1CC(OC(=O)C(O)(c1ccccc1)c1ccccc1)C2 (some centres undefined)
inactive: [8]

CN1CC[C@]23c4c5ccc(O)c4O[C@H]2[C@@H](O)C=C[C@H]3[C@H]1C5
inactive: [9] | [10] | [11] | [12]

CCC(=O)O[C@H]1[C@@H](N2CCCCC2)C[C@H]2[C@@H]3CC[C@H]4C[C@H](OC(C)=O)[C@@H](N5CCCCC5)C[C@]4(C)[C@H]3CC[C@@]21C
inactive: [8] | [2] | [7]

C=C[C@H]1CN2CC[C@H]1C[C@@H]2[C@@H](O)c1ccnc2ccccc12
inactive: [8] | [2] | [7] | [3] | [4] | [5] | [6]

CC(=O)OC1CN2CCC1CC2 (centres undefined)
inactive: [8] | [2] | [7] | [4] | [5] | [6]
